Measured values from ChEMBL document CHEMBL3988442, “University of Dundee, Small-Polar-MMV Screening Library” (2021).
Hit rate of the full screen: of about 65,000 compounds, about 65 (0.1%) showed an effect of 50% or more. What follows is part of a selection rich in strong results, with near analogues and random picks from the rest.

Biological target: Tryptophan--tRNA ligase (Mycobacterium tuberculosis (strain ATCC 25618 / H37Rv)) (UniProt P9WFT3)
Assay: Biochemical assay for Mt-TrpRS
Type: functional
Design: scale not given: direction of the effect not stated beside the values
Settings: 10 µM

Chain of Tryptophan--tRNA ligase (Mycobacterium tuberculosis (strain ATCC 25618 / H37Rv)) (P9WFT3 whole entry): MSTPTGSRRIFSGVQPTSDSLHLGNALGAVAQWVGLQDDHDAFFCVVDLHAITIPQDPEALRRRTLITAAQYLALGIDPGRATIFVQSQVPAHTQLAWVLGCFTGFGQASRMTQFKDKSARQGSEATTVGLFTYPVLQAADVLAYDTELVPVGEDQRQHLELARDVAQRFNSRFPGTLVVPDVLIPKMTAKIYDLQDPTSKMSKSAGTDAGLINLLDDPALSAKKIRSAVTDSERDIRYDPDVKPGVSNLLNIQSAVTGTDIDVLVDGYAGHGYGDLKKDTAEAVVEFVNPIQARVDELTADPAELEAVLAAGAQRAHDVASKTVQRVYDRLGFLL

Compound	Percent Effect [%]
CC(C(=O)NCc1ccc(N2CCCCCC2)nc1)S(C)(=O)=O (configuration not stated)	-1.98
Cc1nnc2n1CCN(CC(=O)N1CCc3ccccc3C1)C2	18.8
Fc1cccc(-c2nc(CN3CCCC3Cn3cccn3)co2)c1 (configuration not stated)	74.9
COCC(=O)NCc1ccc(-c2ncncc2C(=O)N(C)C)cc1	-3.46
CCn1cnnc1C1CCN(C(=O)c2cc3c(s2)CCCC3)CC1	-7.73
CN1CCc2nc(C3CCCN(S(=O)(=O)c4ccccc4)C3)ncc2C1 (configuration not stated)	-1.11
c1ccc(Cn2cccn2)c(CNCC2CNc3ccnn3C2)c1 (configuration not stated)	6.16
c1coc(CN2CC[C@H]3O[C@@H](COCC4CC4)CC[C@H]32)c1	-3.59
N#Cc1cn[nH]c1NCc1cc(Cl)cc(Cl)c1O	8.64
CCc1noc(C)c1C(=O)N1CCCC1Cn1nc(C)cc1C (configuration not stated)	1.85
COc1ccccc1CN1CCC(c2nccc(C)n2)C1 (configuration not stated)	22
O=C(O)CCC(=O)N1CCC(c2noc3cc(F)ccc23)CC1	1.33
CCOc1ccc2ccccc2c1CNCC1CCS(=O)(=O)C1 (configuration not stated)	-4.67
CCc1nnc(CN2CCCCC2Cn2cncn2)o1 (configuration not stated)	75.1
Cc1oncc1C(=O)N1C[C@H]2CCCC(N(C)Cc3cccs3)[C@H]2C1 (some centres not stated)	0.971
O=C([C@H]1CN(Cc2nccs2)C[C@H]2OCC[C@@H]12)N1CCCC1	4.93
O=C(NCC1=CCCCC1)C(c1cccnc1)N1CCCC1 (configuration not stated)	51
Cc1ccc(CN2CC(C(=O)NC(C)C)C3(CCOCC3)C2)s1 (configuration not stated)	0.402
O=C(COc1cccc(Br)c1)N1CCOCC1c1ncon1 (configuration not stated)	-4.77

Compound	Percent Effect [%]
CCN(CC)S(=O)(=O)N1CCCC1c1cccc(Nc2ncc(C)s2)n1 (configuration not stated)	1.88
Cc1nc(C)c(CNC[C@@]2(COc3cccnc3)C[C@@H](O)[C@@H](O)C2)s1	-10.4
CN(Cc1nnc2n1CCC2)C(=O)c1ccc2c(c1)OCCCO2	19.8
Cc1cnn(CC2CCCN2Cc2nc(N)c3ccccc3n2)c1 (configuration not stated)	57.9
O=S1(=O)CCC(N(Cc2nc3ccccc3o2)Cc2cccs2)C1 (configuration not stated)	57
Cc1ncsc1CN1C[C@@H]2COC[C@]2(C(=O)NCC2CC2)C1	0.881
CC(C)N1CCCC2(CCN(Cc3noc(C4CCCC4)n3)C2)C1=O (configuration not stated)	54.2
CN(Cc1ccco1)[C@@H]1CN(C(=O)c2ccnnc2)C[C@@H]2CCCO[C@@H]21	4.52
O=C(c1ccc(F)c(F)c1)N1C[C@H]2CNC[C@H]2C1	-6.39
O=C(c1ccccn1)N1C[C@@H]2CC[C@H](C1)N(C(=O)CCN1CCCC1)C2	4.71
O=C(COc1cccc(Cl)c1)N1CCOCC1c1ncon1 (configuration not stated)	60.2
Cc1cccc(CN2CCC[C@@H]3CN(C(=O)c4ccco4)C[C@@H]32)n1	0.174
CCN(CC)S(=O)(=O)N1CCCC(c2ncc3c(n2)CCN(C)C3)C1 (configuration not stated)	50.2
COc1ccccc1C1(C(=O)NCCN2CCOCC2)CCOCC1	-0.235
Cc1nc(CN(Cc2cccs2)C2CCS(=O)(=O)C2)oc1C (configuration not stated)	1.07
Cn1nc(C#N)c2c1CN(C(=O)c1ccnnc1)CCC2	4.65
CCn1c(C(=O)N2CCN(CC(C)O)CC2)cc2ccccc21 (configuration not stated)	0.24
Fc1ccc(-c2nc(CN3CCCC3Cn3cncn3)co2)cc1 (configuration not stated)	53.9
O=C(CC1CC1)N1CCC2(CC1)CN(Cc1cccnc1)C(=O)CO2	-3.48

Compound	Percent Effect [%]
CC(NC(=O)C1CCCCC1)c1cc(O)nc(-c2cccnc2)n1 (configuration not stated)	0.0653
CC(C)(C)c1nc(CN2CCCC(Cn3cncn3)C2)cs1 (configuration not stated)	3.52
c1cnc(-c2nc(CN3CCn4c(nnc4C4CC4)C3)cs2)nc1	-3.46
O=C(c1ccno1)N1CCN2C(=O)N(Cc3ccc(F)cc3)C[C@H]2C1	0.0753
COc1cccc(F)c1CN1CCC(c2nc(C)cc(C)n2)C1 (configuration not stated)	70.2
CNC(=O)[C@@]12CCO[C@@H]1CCN(Cc1cccc(C)c1)C2	-2.81
O=C(NC1CC1)N1CCC2(CC1)C(=O)NCCN2Cc1ccccc1	-5.09
CCn1c(SC)nnc1C1CCN(C(=O)N2CCCC2)CC1	-3
CN(Cc1ccco1)[C@@H]1CN(Cc2ccc(F)cc2)[C@@H]2CCCO[C@H]12	-5.38
CCn1nnnc1-c1cccc(NCc2nc(C)ccc2O)c1	-6.59
O=C(O)CCCC(=O)N1CCC(c2noc3cc(F)ccc23)CC1	1.46
Cc1c(Cl)c(C(=O)NC(C)CN2CCOCC2)nn1C (configuration not stated)	-1.4
CC(C)c1cc(C(=O)N2CCN(CC3CC3)[C@@H]3CS(=O)(=O)C[C@@H]32)no1	-4.85
COc1cccc(S(=O)(=O)NC(=O)C2CC(c3ccccc3)=NO2)c1 (configuration not stated)	0.405
c1cncc(CN2CC[C@H]3O[C@@H](COCC4CCOCC4)CC[C@H]32)c1	-0.469
O=C(C1=CCCC1)N1CCO[C@H]2[C@@H](OCC3CC3)CC[C@@H]21	0.105
CCn1cnnc1CNC(=O)NC(c1ccccc1)C1CCCC1 (configuration not stated)	0.594
Cc1noc(C)c1CN(Cc1cccs1)C1CCS(=O)(=O)C1 (configuration not stated)	59.4
Cc1ccc(N2CC[C@H]3OCC[C@@]3(C(=O)N3CCCC3)C2)nn1	1.02
